# About 79,000 compounds went through this panel and 15% of them were active in at least one assay; those are over-represented in the sample as a whole. Unmarked numbers belong to inactive results. Calls of active or inactive are those of the source. Rule as the data show it: active = growth inhibition above about 70%; inactive = the rest.
# How the values were obtained:
# [1] = NCI Yeast Anticancer Drug Screen. Data for the rad52 strain (AID 147);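 also: 0% = growth of vehicle-treated control cultures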; details: S. cerevisiae rad52 mutant growth inhibition, hits give high values
# Summary of the method: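 Yeast strain carrying a DNA damage repair alteration was exposed to test compounds. Growth inhibition was measured relative to vehicle-treated controls.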
# [2] = NCI Yeast Anticancer Drug Screen. Data for the wt1 strain (AID 149);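 also: 0% = growth of vehicle-treated wt1 cultures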; details: S. cerevisiae wt1 strain (SPY 50644) growth inhibition, hits give high values
# Summary of the method: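 wt1 strain grown with compound or vehicle; inhibition taken from the growth difference.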
# [3] = NCI Yeast Anticancer Drug Screen. Data for the rad50EPP+ strain (AID 151);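 also: 0% = growth of vehicle-treated control cultures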; details: S. cerevisiae rad50 mutant strain, hits give high values
# Summary of the method: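 Yeast strain carrying rad50 alteration (rad50EPP+) exposed to compounds; growth inhibition measured relative to vehicle-treated controls.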
# [4] = NCI Yeast Anticancer Drug Screen. Data for the mgt1 strain (AID 153); details: S. cerevisiae mgt1 mutant growth inhibition, hits give high values
# Summary of the method: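 Yeast mgt1 strain (DNA repair/cell-cycle alteration panel) exposed to compounds; growth inhibition measured relative to vehicle-treated controls.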
# [5] = NCI Yeast Anticancer Drug Screen. Data for the rad50 strain (AID 155);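 also: 0% = growth of vehicle-only cultures of the same strain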; details: S. cerevisiae rad50 strain growth inhibition, hits give high values
# Summary of the method: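 DNA repair mutant yeast, compound exposure, growth read-out; inhibition is taken relative to vehicle.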
# [6] = NCI Yeast Anticancer Drug Screen. Data for the mec2-1 strain (AID 157); details: S. cerevisiae mec2-1 strain, hits give high values
# Summary of the method: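 mec2-1 yeast strain, carrying an alteration in DNA damage repair or cell cycle control, was exposed to compounds; growth inhibition was measured relative to vehicle-treated controls.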
# [7] = NCI Yeast Anticancer Drug Screen. Data for the sgs1 mgt1 strain (AID 161);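 also: 0% = growth of cultures given vehicle only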; details: S. cerevisiae sgs1 mgt1 strain, hits give high values
# Summary of the method: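 Percent growth inhibition was derived by comparing compound-exposed mutant yeast with vehicle-exposed cultures. The strain carries alterations in DNA damage repair.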
# [8] = NCI Yeast Anticancer Drug Screen. Data for the CLN2oe strain (AID 163);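 also: 0% = growth of vehicle-only control cultures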; details: S. cerevisiae CLN2oe strain, hits give high values
# Summary of the method: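 Yeast cells carrying a defined cell-cycle control alteration were exposed to test compounds. Growth inhibition was scored against vehicle-treated control cultures.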
# [9] = NCI Yeast Anticancer Drug Screen. Data for the cln2 rad14 strain (AID 165);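 also: 0% = growth equal to vehicle treated cultures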; details: S. cerevisiae cln2 rad14 strain, hits give high values
# Summary of the method: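 Yeast carrying cln2 and rad14 alterations (cell cycle control and DNA damage repair) were exposed to compounds. Growth inhibition was measured against vehicle-treated controls.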
# [10] = NCI Yeast Anticancer Drug Screen. Data for the bub3 strain (AID 167); details: S. cerevisiae bub3 mutant strain, hits give high values
# Summary of the method: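 In this screen, a yeast mutant lacking normal mitotic checkpoint function is challenged with compound. Relative growth versus vehicle gives the inhibition value.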
# [11] = NCI Yeast Anticancer Drug Screen. Data for the wt2 strain (AID 169);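 also: 0% = growth of vehicle-treated yeast cultures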; details: S. cerevisiae wt2 strain growth inhibition, hits give high values
# Summary of the method: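 Yeast cells were exposed to test compounds, and growth inhibition was measured relative to vehicle-treated controls.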
# [12] = NCI Yeast Anticancer Drug Screen. Data for the mlh1 strain (AID 171);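 also: 0% = growth of vehicle-treated control cultures of the same strain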; details: S. cerevisiae mlh1 strain growth inhibition, hits give high values
# Summary of the method: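 Yeast carrying a defined genetic alteration in DNA damage repair or cell cycle control were exposed to test compounds. Growth inhibition was measured relative to vehicle-treated controls.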
# [13] = NCI Yeast Anticancer Drug Screen. Data for the sgs1 strain (AID 173);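 also: 0% = growth of vehicle-only control cultures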; details: S. cerevisiae sgs1 mutant, hits give high values
# Summary of the method: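 Yeast mutant strains carrying defined defects in DNA damage repair or cell cycle control were exposed to test compounds. Growth inhibition was scored against vehicle-treated controls.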
# [14] = NCI Yeast Anticancer Drug Screen. Data for the mlh1 rad18 strain (AID 175); details: S. cerevisiae mlh1 rad18 strain growth inhibition, hits give high values
# Summary of the method: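 Growth inhibition of the yeast strain was measured after compound exposure and expressed relative to vehicle-treated controls. The strain carries defined defects in DNA damage repair.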
# [15] = NCI Yeast Anticancer Drug Screen. Data for the rad18 strain (AID 177); details: S. cerevisiae rad18 mutant growth inhibition, hits give high values
# Summary of the method: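 Yeast carrying a defined DNA damage repair alteration were exposed to compounds. Growth inhibition was expressed relative to vehicle-treated controls.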
# [16] = at 5.0 µM (retest, dose inferred, filed as 0.5)
# [17] = at 50.0 µM (retest, dose inferred, filed as 5.0)
smiles,measurement,setting,value
c1ccc2cc(NCNc3ccc4ccccc4c3)ccc2c1,growth inhibition,[1]; at 1.2 µM,-3%
same,growth inhibition,[1]; at 3.7 µM,-6%
same,growth inhibition,[1]; at 11.0 µM,-9%
same,growth inhibition,[1]; at 33.0 µM,1%
same,growth inhibition,[1]; at 100.0 µM,24%
same,growth inhibition,[2]; at 1.2 µM,2%
same,growth inhibition,[2]; at 3.7 µM,3%
same,growth inhibition,[2]; at 11.0 µM,6%
same,growth inhibition,[2]; at 33.0 µM,11%
same,growth inhibition,[2]; at 100.0 µM,16%
same,growth inhibition,[3]; at 1.2 µM,0%
same,growth inhibition,[3]; at 3.7 µM,6%
same,growth inhibition,[3]; at 11.0 µM,11%
same,growth inhibition,[3]; at 33.0 µM,26%
same,growth inhibition,[3]; at 100.0 µM,42%
same,growth inhibition,[4]; at 1.2 µM,1%
same,growth inhibition,[4]; at 3.7 µM,0%
same,growth inhibition,[4]; at 11.0 µM,3%
same,growth inhibition,[4]; at 33.0 µM,8%
same,growth inhibition,[4]; at 100.0 µM,12%
same,growth inhibition,[5]; at 1.2 µM,1%
same,growth inhibition,[5]; at 3.7 µM,-5%
same,growth inhibition,[5]; [16],-9%
same,growth inhibition,[5]; at 11.0 µM,5%
same,growth inhibition,[5]; at 33.0 µM,0%
same,growth inhibition,[5]; [17],75% (active)
same,growth inhibition,[5]; at 50.0 µM,95.8% (active)
same,growth inhibition,[5]; at 100.0 µM,22%
same,growth inhibition,[6]; at 1.2 µM,0%
same,growth inhibition,[6]; at 3.7 µM,1%
same,growth inhibition,[6]; [16],8%
same,growth inhibition,[6]; at 11.0 µM,3%
same,growth inhibition,[6]; at 33.0 µM,14%
same,growth inhibition,[6]; [17],46%
same,growth inhibition,[6]; at 50.0 µM,69.8%
same,growth inhibition,[6]; at 100.0 µM,27%
same,growth inhibition,[7]; [16],0%
same,growth inhibition,[7]; [17],46%
same,growth inhibition,[7]; at 50.0 µM,95.3% (active)
same,growth inhibition,[8]; at 1.2 µM,-3%
same,growth inhibition,[8]; at 3.7 µM,-3%
same,growth inhibition,[8]; at 11.0 µM,-6%
same,growth inhibition,[8]; at 33.0 µM,-1%
same,growth inhibition,[8]; at 100.0 µM,6%
same,growth inhibition,[9]; [16],-17%
same,growth inhibition,[9]; [17],-22%
same,growth inhibition,[9]; at 50.0 µM,76.9% (active)
same,growth inhibition,[10]; at 1.2 µM,0%
same,growth inhibition,[10]; at 3.7 µM,6%
same,growth inhibition,[10]; [16],18%
same,growth inhibition,[10]; at 11.0 µM,-22%
same,growth inhibition,[10]; at 33.0 µM,51%
same,growth inhibition,[10]; [17],76% (active)
same,growth inhibition,[10]; at 50.0 µM,94.8% (active)
same,growth inhibition,[10]; at 100.0 µM,55%
same,growth inhibition,[11]; at 1.2 µM,-1%
same,growth inhibition,[11]; at 3.7 µM,1%
same,growth inhibition,[11]; at 11.0 µM,1%
same,growth inhibition,[11]; at 33.0 µM,7%
same,growth inhibition,[11]; at 100.0 µM,12%
same,growth inhibition,[12]; at 1.2 µM,3%
same,growth inhibition,[12]; at 3.7 µM,3%
same,growth inhibition,[12]; at 11.0 µM,4%
same,growth inhibition,[12]; at 33.0 µM,-22%
same,growth inhibition,[12]; at 100.0 µM,15%
same,growth inhibition,[13]; at 1.2 µM,3%
same,growth inhibition,[13]; at 3.7 µM,0%
same,growth inhibition,[13]; at 11.0 µM,1%
same,growth inhibition,[13]; at 33.0 µM,8%
same,growth inhibition,[13]; at 100.0 µM,27%
same,growth inhibition,[14]; [16],12%
same,growth inhibition,[14]; [17],65%
same,growth inhibition,[14]; at 50.0 µM,94.9% (active)
same,growth inhibition,[15]; at 1.2 µM,-5%
same,growth inhibition,[15]; at 3.7 µM,-2%
same,growth inhibition,[15]; at 11.0 µM,-19%
same,growth inhibition,[15]; at 33.0 µM,-9%
same,growth inhibition,[15]; at 100.0 µM,3%
